In all, about 96,000 compounds went through this assay and about 20,000 (21%) were called active. These entries were drawn from the full list. Unmarked numbers belong to inactive results.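 Rule for the calls: active = CYP2C19 inhibition above a set limit at 5 µM in the primary screen (cut at about 50% in these data); inactive = the rest.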

Usually inhibition stands for the change of the read-out against control, counted positive when it falls.

Cytochrome P450 2C19 (Homo sapiens), sequence (P33261 whole entry, looked up): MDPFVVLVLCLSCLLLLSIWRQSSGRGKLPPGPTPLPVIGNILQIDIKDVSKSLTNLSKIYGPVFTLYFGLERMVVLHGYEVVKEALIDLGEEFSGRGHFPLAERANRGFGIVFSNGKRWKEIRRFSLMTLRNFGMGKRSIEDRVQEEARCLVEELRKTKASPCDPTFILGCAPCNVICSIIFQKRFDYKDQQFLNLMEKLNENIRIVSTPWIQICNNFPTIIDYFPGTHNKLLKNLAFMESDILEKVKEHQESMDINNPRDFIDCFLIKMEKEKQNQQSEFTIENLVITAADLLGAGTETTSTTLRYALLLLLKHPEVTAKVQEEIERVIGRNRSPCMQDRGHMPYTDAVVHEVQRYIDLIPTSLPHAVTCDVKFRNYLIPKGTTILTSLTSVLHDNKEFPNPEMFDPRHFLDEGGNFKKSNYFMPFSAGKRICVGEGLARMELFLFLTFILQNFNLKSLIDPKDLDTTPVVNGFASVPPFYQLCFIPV

This assay has as its target Cytochrome P450 2C19 (Homo sapiens) (UniProt P33261). In words: blockers of cytochrome P450 2C19 activity – biochemical, luminescence, ADME assay, primary screen (AID 778).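 Note: plate controls were negative control wells for no effect and 2.5 mM tranylcypromine positive control for full effect.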 As to conditions: CYP2C19 Supersomes, luciferin-H EGE luminescence, 30 min; at 5 µM; hits give high values.
With `COc1ccccc1C(=O)N1CCNC(=O)C1CC(=O)Nc1ccc(Cl)cc1` (stereo not drawn), the inhibition is 12.1%.

As for `CCOC(=O)c1nnn(-c2nonc2-n2cccc2)c1CN1CCC(C(=O)OCC)CC1`, the inhibition is 98% (active). With `CCn1c(NC(=O)c2ccccc2)c(-c2cccs2)c(=O)c2ccccc21`, the inhibition was -4.5%.

For `CCC(c1nnnn1Cc1ccccc1)N(Cc1cc2cc(OC)ccc2[nH]c1=O)CC1CCCO1` (stereo not drawn), the inhibition is 44.9%.

As to `CCOC(=O)C1=C(C)NC(C)=C(C(=O)OCC)C1c1ccccn1`, the inhibition is 50.3% (active). With `O=C1Nc2cc(Cl)c(Cl)cc2N(O)N1c1cc(Cl)cc(Cl)c1`, the inhibition is -1.7%. Take `CCC(=O)Nc1ccc(C(=O)Nc2ccc3c(c2)C(=O)N(CC2CCCO2)C3=O)cc1` (stereo not drawn): the inhibition is -1%.

In the case of `Cc1nc2ccc(S(=O)(=O)NCC(=O)O)cc2s1`, the inhibition is -10.3%. With `CC(=O)c1ccc(-n2nnnc2SCC(=O)N2CCN(C(=O)c3ccco3)CC2)cc1`, the inhibition was -3.8%.

Consider `CCOC(=O)c1sc(NC(=O)C(CC)Sc2nccn2C)nc1C` (stereo not drawn), for which the inhibition was 28%. Take `Cc1nc([N+](=O)[O-])nn1C12CC3CC(CC(Br)(C3)C1)C2`: the inhibition is 15.2%. With `COc1cc(C2C(C(=O)Nc3ccc(F)cc3)=C(C)Nc3nc(CCCO)nn32)cc(OC)c1OC` (stereo not drawn), the inhibition is 11.1%. Regarding `Cn1c(CNc2nc(-c3ccccc3)cs2)nnc1SCC(=O)c1ccccc1`, the inhibition is 86.5% (active). Under `COc1ccc(OC)c(CN2C(=O)CCC2(C)C(=O)NC2CCCCCC2)c1` (stereo not drawn) stands 18.1%; under `COc1ccc(CN2CC(C(=O)NCCN3CCN(c4ccccc4F)CC3)CC2=O)cc1` (stereo not drawn), -6.5%; under `COc1ccc(C2=Nc3cc(C)ccc3OC2)cc1`, 13%. `COC(=O)c1ccc(NC(=O)c2ccco2)cc1`: the inhibition is 53.1% (active).

As for `COc1ccccc1C(=O)Oc1ccc(N2C(=O)CCC2=O)cc1`, the inhibition was -7.5%. In the case of `Cc1ccc(C2(c3ccc(C)cc3)NC(=O)N(Cc3c(C)noc3C)C2=O)cc1`, the inhibition was 14.6%.

For `OCCCN1c2ccccc2Nc2nnc(-c3ccccc3)cc21`, the inhibition is 39.5%. Under `COc1ccccc1NC(=O)CSc1nnc(Cn2nnc(-c3ccccc3)n2)n1-c1ccccc1` stands 27.4%; under `CN(Cc1ccccc1)Cc1ccccc1F`, 44.7%. Regarding `O=C(O)C1CC(=O)N(Cc2cccnc2)C1` (stereo not drawn), the inhibition is -2.1%.

On to `N#CC(=C1CCCC1)c1nc(-c2ccc(Cl)cc2)cs1`, for which the inhibition is 43.3%.

For the compound `O=C(Cc1ccc2c(c1)CCCC2)Nc1ccccc1Cl`, the inhibition was 27.1%. With `O=C(O)CCC(=O)N(Cc1ccco1)c1nc(-c2ccccc2)cs1`, the inhibition is 2.5%. Turning to `O=C1c2cccnc2C(=O)N1Cc1cccs1`, the inhibition is 21.3%. Take `CCCCNC(=O)CSc1nccn1Cc1ccccc1`: the inhibition was 53.8% (active).

For `c1cnc(Nc2nc(-c3ccc4ccccc4c3)cs2)nc1`, the inhibition is -3.4%. On to `O=C(Nc1nccs1)C1CCCN1S(=O)(=O)c1cccc2cccnc12` (stereo not drawn), for which the inhibition was 54.2% (active). Take `CC(C)C[C@@H](N)c1nnc(SCC(=O)c2ccc(Cl)cc2)o1`: the inhibition was 90.5% (active). Under `CCCCNc1nc2ccccc2nc1NS(=O)(=O)c1cccs1` stands 2.4%; under `O=C(O)C1CC=CCC1C(=O)Nc1ccccc1C(=O)N1CCN(c2ccccc2)CC1` (stereo not drawn), -10.7%; under `CN(C)/C=C1/Nc2ccccc2C1=O`, 14.3%. Turning to `Nc1cc(=O)nc(SCc2ccccc2)n1Cc1ccco1`, the inhibition is 32.6%. The result for `Cc1nn(CC(=O)Nc2nc3ccccc3s2)c(C)c1[N+](=O)[O-]` reads 52.2% (active); that for `CCCCCCC(=O)Nc1nc(C)c(-c2csc(Nc3cccc(OC)c3)n2)s1`, -4.8%. Turning to `S=C(NCCC1=CCCCC1)Nc1ccccc1`, the inhibition is 46.9%. With `COc1ccc(OC)c(NC(=O)CN2CCN(C(=O)c3ccco3)CC2)c1`, the inhibition is 8.8%.

In the case of `CCOc1ccc(Cn2c(SCCCCC#N)nc3c2c(=O)n(C)c(=O)n3C)cc1OCC`, the inhibition is 20.4%. Regarding `O=C(CSC1=Nc2ccccc2C2=NC(CC(=O)NCc3ccco3)C(=O)N12)NCc1ccco1` (stereo not drawn), the inhibition was 10.6%. As for `CN1c2ccccc2-c2nc3ccccc3n2C1c1ccco1` (stereo not drawn), the inhibition was 14.2%. With `C=CCNC(=O)c1sc(SC)cc1-c1ccc(Cl)cc1`, the inhibition is 83.9% (active). Under `Cc1cc2nc(-c3ccc(NC(=O)c4cccnc4)cc3)oc2cc1C` stands -3.8%. Turning to `CC(C)C(c1nnnn1Cc1ccccc1)N1CCC(C(N)=O)CC1` (stereo not drawn), the inhibition was 10%. In the case of `CCOC(=O)C1CCN(C(=O)C2CCN(S(=O)(=O)N3CCCC3)CC2)CC1`, the inhibition is 10.9%. Under `COc1ccc(Nc2nc(Cl)nc(NCc3ccco3)n2)cc1` stands 4%; under `O=C(Nc1ccncc1)c1cc2ccccc2o1`, 99.6% (active). Under `COc1ccc(C(=O)Nc2ncc3c(n2)-c2ccccc2CC3)cc1` stands 5.2%; under `CCOc1ccccc1/C=c1\sc2nc(-c3ccco3)nn2c1=O`, 15.4%; under `Cc1ccnc(N2CCCC(C(=O)Nc3cc(F)ccc3C)C2)n1` (stereo not drawn), 99.2% (active).

As for `Cc1onc(-c2ccccc2Cl)c1C(=O)NCCn1ccc2ccccc21`, the inhibition is 83.5% (active). In the case of `O=S(=O)(CCc1nc2ccccc2o1)c1ccc(Cl)cc1`, the inhibition is 30.1%. For the compound `CSCCC(NS(=O)(=O)c1ccc2c(c1)oc(=O)n2C)C(=O)NC1CCCc2ccccc21` (stereo not drawn), the inhibition is 7.6%. As for `c1ccc(-n2nnnc2NC2CCCCCC2)cc1`, the inhibition was 33.5%.

Regarding `COc1cc(C(=O)N(Cc2ccc(N(C)C)cc2)C2CCS(=O)(=O)C2)cc(OC)c1OC` (stereo not drawn), the inhibition is 19%.

Consider `O=C(c1ccc(-n2cnnn2)cc1)N1CCN(C(c2ccccc2)c2ccccc2)CC1`, for which the inhibition is 71.6% (active).

Regarding `COc1ccc(-n2c(C)nc3c(cnn3-c3ccccc3)c2=O)cc1`, the inhibition was 14.9%. Take `COc1ccc(-c2csc(N3CCN(Cc4ccc5c(c4)OCO5)CC3)n2)cc1`: the inhibition is -20.9%.

As for `COc1ccc(-c2cc(C3CCN(c4ncccc4[N+](=O)[O-])CC3)[nH]n2)cc1`, the inhibition is 84.8% (active). In the case of `COc1ccc(CNC(=O)CCn2cccc2)cc1`, the inhibition was 35%. For `CCc1ccccc1NC(=O)CSc1nnc([C@@H](NC(=O)OC(C)(C)C)C(C)CC)o1` (stereo partly drawn), the inhibition was 59.4% (active).

For `CC(C)(CSc1nncn1/N=C/c1ccco1)NS(=O)(=O)c1ccc(Cl)cc1`, the inhibition is 53.3% (active).

Source of the values: PubChem BioAssay AID778 (Sanford-Burnham Center for Chemical Genomics, 2007).
